MITF primary: blocks human microphthalmia-associated transcription factor; O75030; hit rate 0.91% among 650,000; AlphaScreen MITF homodimerization, bead proximity signal; inhibition, % at 2.6 µM; AID 1259374; in the data active means inhibition above about 50%;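 further: 0% = vehicle wells with protein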
TEAD-YAP block: TEAD-YAP interaction inhibition; HEK-TIYL cells, TEAD-Gal4/YAP UAS-luciferase luminescence; inhibition, % at 9.12 µM; hit rate 1.4% among 640,000; AID 1259422; in the data active means inhibition above about 32%;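 further: 0% = median of test compound wells and 100% = reference inhibitor wells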
GPR151 ag: human GPR151 activation. activation, % at 11.2 µM. hit rate 1% among 650,000. PathHunter beta-arrestin GPR151 cells, luminescence. AID 1508602; in the data active means activation above about 4.9%;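 further: 0% = median of compound wells and 100% = cells with positive control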
FBW7 activator: human FBW7 E3 ligase activation, primary screen; Q969H0; AlphaScreen FBW7–phospho-cyclin E peptide binding, activator screen; normalized activity (activation), % at 26.1 µM; hit rate 0.13% among 650,000; in the data active means normalized activity above about 1.9%;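 further: purified mutant Fbw7 with reduced substrate affinity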
Target sequence (Q969H0 whole entry, looked up): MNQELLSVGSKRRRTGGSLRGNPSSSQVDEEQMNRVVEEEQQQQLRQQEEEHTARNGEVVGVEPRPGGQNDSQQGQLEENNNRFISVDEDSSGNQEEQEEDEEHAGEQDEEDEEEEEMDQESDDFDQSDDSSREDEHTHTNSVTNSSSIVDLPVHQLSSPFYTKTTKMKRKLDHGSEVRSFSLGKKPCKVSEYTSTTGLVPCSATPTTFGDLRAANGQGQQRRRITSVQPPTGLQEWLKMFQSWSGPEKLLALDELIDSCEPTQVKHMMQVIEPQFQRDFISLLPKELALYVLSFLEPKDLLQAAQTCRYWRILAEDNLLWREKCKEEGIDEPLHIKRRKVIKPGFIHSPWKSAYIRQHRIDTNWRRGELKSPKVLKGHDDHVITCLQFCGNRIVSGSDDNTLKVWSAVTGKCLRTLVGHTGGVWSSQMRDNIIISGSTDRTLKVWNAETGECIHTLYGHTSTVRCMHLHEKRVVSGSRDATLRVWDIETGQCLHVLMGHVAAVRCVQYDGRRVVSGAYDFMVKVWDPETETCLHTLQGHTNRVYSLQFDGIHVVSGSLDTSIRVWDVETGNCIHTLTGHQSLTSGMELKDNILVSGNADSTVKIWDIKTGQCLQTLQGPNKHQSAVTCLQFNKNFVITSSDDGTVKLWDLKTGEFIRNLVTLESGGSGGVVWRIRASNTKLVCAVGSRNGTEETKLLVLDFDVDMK
GPR151 confirm: confirmation of human GPR151 activators. 6,700 tested, under 10 active. GPR151 PathHunter beta-arrestin cells, luminescence, 90 min; % of EA-reagent control over plate median. activation, % at 11.2 µM. shares compounds with GPR151 ag;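 active means mean percent activation across replicates above the confirmation screen cutoff of 4.91%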
GPR119 ag: counter-screen for GPR151 activators: effect on human GPR119 | GPR119 PathHunter beta-arrestin cells, luminescence, 90 min; 0 = compound-well median, 100 = enzyme-acceptor control | activation, % at 11.2 µM | hit rate 0.3% among 6,700 | shares compounds with GPR151 ag;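 active means mean percent activation in the counterscreen above 29.09%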;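 further: counterscreen on off-target GPR119 to flag nonselective hits from the GPR151 activator screen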
* hit, by the source's call; / = not tested or not shown. Compounds with a hit are over-represented: about 3.4% of the library has one in this group of screens.

SMILES	MITF primary	TEAD-YAP block	GPR151 ag	FBW7 activator	GPR151 confirm	GPR119 ag
COC(=O)C1=C(C)NC(=O)CC1c1cccc(Oc2ccccc2)c1 (configuration not stated)	10.5	11.4	8.3*	0.3	1.3	-5.1
Cc1ccc(Nc2c(N)c(=O)oc3ccccc23)cc1	8.1	-10.4	17.4*	0.1	-0.1	-4.8
CC1=C(C(=O)OC(C)C)C(c2ccccc2F)C2=C(CC(c3ccc(Cl)cc3)CC2=O)N1 (configuration not stated)	-17.5	-2.9	-0.3	0.0	/	/
CCc1ccc(NC(=O)C(CC)Sc2nc3cc(OC)c(OC)cc3c(=O)n2CCc2ccc(Cl)cc2)cc1 (configuration not stated)	-4.7	-12.5	6.5*	-0.1	-0.4	-11.1
COc1ccc(NC(=O)NCc2ccncc2)cc1	-4.4	-4.2	2.5	-0.1	/	/
CC(C)NC(=O)CN(Cc1cccs1)C(=O)CCC(=O)Nc1nccs1	0.7	-13.6	-1.5	-0.1	/	/
O=C(/C=C/c1ccccc1Cl)NCc1ccco1	11.4	-26.8	-0.3	0.0	/	/
C=CCSc1nc2c(c(=O)[nH]1)C(c1ccncc1)C1=C(CCCC1=O)N2 (configuration not stated)	2.4	3.3	-0.1	-0.1	/	/
CC(C)(C)c1ccc(OCCCC(=O)Nc2sc3c(c2C(N)=O)CCCC3)cc1	12.5	0.5	6.5*	-0.1	-0.3	7.8
COc1cccc(C(=O)N2CCN(Cc3ccccc3OC)CC2)c1	0.2	-4.5	-0.6	-0.2	/	/
CCOC(=O)CCCN(Cc1ccc(Cl)cc1Cl)S(=O)(=O)c1ccc(F)c(C)c1	15.2	11.6	5.0*	0.5	0.0	-14.3
O=C(Nc1nnc(N2CCCC2)s1)Nc1ccccc1Br	0.2	-23.2	5.5*	0.1	-0.4	-4.0
COC(C(=O)N1CCC2(CC1)CC2C(=O)Nc1ccccc1)c1ccccc1 (configuration not stated)	-10.0	-11.3	1.6	0.0	/	/
COc1cc(C(=O)Nc2sc3c(c2C#N)CCN(C(C)=O)C3)cc(OC)c1OC	5.7	29.2	-0.6	0.1	/	/
COC(=O)c1ccc(N2C(=O)/C(=C/c3ccc(-c4ccc(Cl)c(Cl)c4)o3)C=C2c2ccccc2)cc1	5.8	-8.5	2.0	0.0	/	/
CC(=O)c1ccc2c(c1)C1C=CCC1C(c1ccccc1F)N2 (configuration not stated)	11.3	-5.4	1.9	0.2	/	/
COc1cc(CN2CCN(S(=O)(=O)c3ccccc3)CC2)cc(OC)c1OC	41.8	-5.2	-0.2	-0.1	/	/
C/C(=N\NS(=O)(=O)c1ccc(C)c([N+](=O)[O-])c1)c1ccc(O)cc1	0.7	1.1	0.8	0.2	/	/
O=C(O)COc1ccc(N2C(=O)c3ccc(-c4nc5ccccc5c(=O)o4)cc3C2=O)cc1	-1.8	0.0	7.2*	0.1	-0.4	-3.3
Cn1c(=O)oc2cc(S(=O)(=O)NCCN3CCN(c4ccccc4F)CC3)ccc21	14.1	1.4	0.4	0.3	/	/
CCNS(=O)(=O)c1ccc(Cl)c(OC)c1	-5.4	-5.5	8.0*	0.0	-0.1	-0.3
CCCNC(=O)CCCOc1ccc(Cl)cc1Cl	12.2	-4.1	13.2*	0.2	-1.4	3.1
Cn1c(=O)[nH]c(=O)c2c1nc(N1CCCCCC1)n2CC(O)CCl (configuration not stated)	-1.5	-0.4	3.9	-0.1	/	/
CCN1CCN(c2ncnc3sc(C(=O)Nc4cnc5ccccc5c4)c(C)c23)CC1	9.4	-18.1	5.3*	-0.1	0.0	11.9
CCOC(=O)c1sc2ncn(Cc3ccc(C(F)(F)F)cc3)c(=O)c2c1C	8.7	-2.8	6.2*	0.0	0.7	10.8
SMILES	MITF primary	TEAD-YAP block	GPR151 ag	FBW7 activator	GPR151 confirm	GPR119 ag
O=C(COC(=O)CN1C(=O)C2CCCCC2C1=O)Nc1cccc(F)c1 (configuration not stated)	17.3	1.4	0.8	0.1	/	/
COc1ccc(OC)c(S(=O)(=O)c2cc(OC)ccc2OC)c1	4.8	-1.1	0.1	0.2	/	/
CCNc1nc(OC(C(F)(F)F)C(F)(F)F)nc(N2CCCCC2)n1	-9.2	3.1	6.0*	-0.2	2.0	13.1
Cc1nn(-c2ccccc2)c(Cl)c1C(=O)Nc1nnc(COc2ccccc2)s1	-0.1	10.8	5.5*	-0.2	1.5	7.5
CNC(=O)/C(C#N)=C/c1ccc(-c2nc3ccccc3s2)o1	-5.5	-58.4	5.5*	-0.2	-0.7	-1.5
O=S1(=O)N=C(N(CCO)/N=C/c2cccc(O)c2O)c2ccccc21	1.5	-6.5	5.9*	-0.2	0.2	-5.8
COc1cccc(C(=O)N2CCN(Cc3ccccc3Cl)CC2)c1	40.1	-13.8	-1.1	-0.5	/	/
O=C(CN1CCCc2ccccc21)Nc1ccc(Br)cc1	4.4	-2.8	11.7*	-0.2	0.3	5.4
CCC(=O)c1ccccc1OCCCN1CCN(C)CC1	-4.4	-9.3	0.5	-0.2	/	/
CCOC(=O)c1sc2ncn(Cc3ccc(Cl)cc3)c(=O)c2c1C	8.7	7.9	0.8	-0.1	/	/
O=C(CCc1nnc(CCc2c[nH]c3ccccc23)o1)N1CCN(CC2CC2)CC1	-7.2	6.8	0.1	-0.1	/	/
O=C(NCc1ccccc1)c1nn(C23CC4CC(CC(C4)C2)C3)cc1[N+](=O)[O-]	5.6	7.1	5.6*	-0.1	-0.6	0.9
Cc1cccc(NC(=O)CCc2ccccc2)c1	2.5	-21.7	7.8*	0.3	-0.5	-1.3
COc1ccc(N2C(=O)CC(NC34CC5CC(CC(C5)C3)C4)C2=O)cc1 (configuration not stated)	-8.4	8.4	5.5*	0.2	0.1	-5.2
COc1cccc(CC2(CCC(=O)N(C)Cc3cc(-c4ccccc4)on3)CCC(=O)N2)c1 (configuration not stated)	-1.1	-5.2	-0.2	0.1	/	/
CC(C)SC(=N)N	-2.3	/	1.1	0.1	/	/
COc1ccc(-n2nc(C(=O)Nc3cc(Cl)ccc3OC)c3ccccc3c2=O)c(OC)c1	-1.9	-6.2	-1.7	-0.1	/	/
COc1ccc(Cc2noc(-c3ccc(OC)c(OC)c3)n2)cc1OC	4.1	1.6	-0.8	0.0	/	/
Oc1cccc2ccc(Nc3ccccn3)nc12	108.1*	85.9*	5.1*	-0.3	-1.2	-7.8
Cc1nc(SC2CCCCC2=O)c(C#N)c(-c2cccs2)c1C(=O)Nc1ccccc1 (configuration not stated)	3.4	8.3	5.1*	0.0	-1.0	-8.1
Cc1nc2c(C(=O)N3CCN(c4cccc(Cl)c4)CC3)cnn2c(C)c1Cc1ccccc1Cl	1.9	12.3	5.3*	0.0	-0.5	-4.8
COC(=O)c1ccc(NC(=O)CSc2nnc3[nH]c(=O)ccn23)cc1	2.1	13.6	6.3*	0.0	-1.3	-0.9
Cc1ccccc1OCC(=O)NN1CC(O)=C(c2nc(-c3ccc(F)cc3)cs2)C1=N	-0.3	7.2	5.6*	0.0	0.6	-0.3
CN(C)C(C(=O)NC1CCCC1)c1ccc(Cl)cc1 (configuration not stated)	-3.8	3.5	6.0*	-0.1	-1.0	-3.4

Source: PubChem (The Scripps Research Institute Molecular Screening Center)
